Measured values taken from PubChem BioAssay AID504941 (Broad Institute, 2011).
About 170 (14%) of roughly 1,200 compounds were called active. The rule behind the calls is not given here. Only a sample is shown. Potency and affinity values are given separately.

Test: E. coli Tat export inhibitors, dose response, cherry-pick, set 2, plate reader (AID 504941)
Conditions: E. coli Tat transport reporter; series mostly up to 38 µM; activity change, negative = inhibition: at the top concentration

Row | SMILES | activity change, negative = inhibition
1 | Cc1c(C)c2c(C)nn(-c3ccccc3)c2[nH]c1=O | -0.775% (inactive)
2 | CC(C)(C)c1nn2cnnc2n(/N=C/c2cccc3ccccc23)c1=O | 24.3% (inactive)
3 | CCOC(=O)c1c(N/C=C(\C#N)c2nc(-c3ccc(OC(C)=O)cc3)cs2)sc2c1CCC2 | 12.3% (inactive)
4 | CCc1nc2cc3sc(CC)nc3cc2s1 | 15.8% (inactive)
5 | CC(C)c1ccc(NC(=O)c2snc3ccc(Cl)cc23)cc1 | -3.4% (inactive)
6 | Cc1ccc(C(=O)Nc2nc(C)c(C(=O)Nc3ccc4c(c3)CCC4)s2)cc1 | 15.6% (inactive)
7 | Cc1ccc[n+](CC(=O)c2cc3ccccc3oc2=O)c1 | 3.31% (inactive)
8 | Cc1nc2scc(-c3ccccc3)c2c(=O)n1/N=C/c1ccco1 | 11.6% (inactive)
9 | Cc1ccc(-n2c3nc(=O)[nH]c(=O)c-3cc3c(C)nn(-c4ccccc4)c32)c(C)c1 | 11.6% (inactive)
10 | COc1ccc(-c2noc(CSc3nnc(-c4ccncc4)n3-c3ccc(F)cc3)n2)cc1OC | -7.91% (inactive)
11 | CCCCc1c(O)nc(SCC(=O)c2ccccc2)[nH]c1=O | 3.64% (inactive)
12 | CCN(CC)CCCn1c(C)cc2c(c1=O)C(c1cccc(Cl)c1)C(C#N)=C(N)O2 (centres undefined) | 17.9% (inactive)
13 | Cc1ccc(NC(=O)CN2CCN(c3ccccn3)CC2)c(Cl)c1 | 12.6% (inactive)
14 | Cc1cc(Cl)ccc1NC(=O)CN1CCCC1 | -11.6% (inactive)
15 | O=C(CCCn1c(=O)[nH]c2ccsc2c1=O)N1CCCCC1 | -18.6% (inactive)
16 | CC(C)OC(=O)Cn1c(=O)oc2ccccc21 | -1.58% (inactive)
17 | O=C(C1CC(=O)N(C2CCCC2)C1)N1CCN(c2ccc(F)cc2)CC1 (centres undefined) | -6.74% (inactive)
18 | Nc1nc2ccc([N+](=O)[O-])c(N)c2s1 | 15.8% (inactive)
19 | CCCn1c(=N)c(S(=O)(=O)c2ccc(F)cc2)cc2c(=O)n3cccc(C)c3nc21 | -9.12% (inactive)
20 | CC(C)c1cc(C(N)=O)c(NC(=O)c2cccc(COc3ccc(Cl)cc3)c2)s1 | 10.4% (inactive)
21 | CCn1nc(-c2ccccc2)c2nc3ccccc3nc21 | 27.2% (inactive)
22 | C=C1CSc2nc(=O)c3c4c(sc3n21)CCCC4 | 7.3% (inactive)
23 | COc1ccc(C(CNC(=O)c2cc(SC)ccc2Cl)N(C)C)cc1 (centres undefined) | 0.77% (inactive)
24 | O=c1/c(=C/c2ccc(O)c([N+](=O)[O-])c2)sc2nc3ccccc3n12 | 4.56% (inactive)

Row | SMILES | activity change, negative = inhibition
25 | CCn1cc(C(=O)O)c(=O)c2cc(F)c(N3CCN(C(=S)NC(=O)c4ccc(F)c(F)c4)CC3)cc21 | 422% (inactive)
26 | Cc1ccnc(NC(c2cccnc2)c2ccc3cccnc3c2O)c1 (centres undefined) | 1.66% (inactive)
27 | Oc1c(Br)cc(C2N=C(c3ccccc3)NO2)cc1Br (centres undefined) | 13.5% (inactive)
28 | CCOC(=O)C1(c2nc(N)cs2)COC(=O)C1 (centres undefined) | 8.65% (inactive)
29 | COc1ccccc1-c1ccc(=O)n(CC(=O)Nc2ccc(C(=O)N3CCCC3)cc2)n1 | -4.17% (inactive)
30 | O=C(c1ccccc1)N1CCN(c2nc3ccc([N+](=O)[O-])cc3s2)CC1 | 8.95% (inactive)
31 | Nc1nc(NCC2CCCO2)nc(Nc2cccc(Cl)c2)c1[N+](=O)[O-] (centres undefined) | -1.52% (inactive)
32 | COc1ccc(CNC(=O)Cn2nnc(-c3ccc(NC(=O)C4CCCCC4)cc3)n2)cc1 | 11.5% (inactive)
33 | Cc1ccc(NC(=O)c2ncn(CCCNCc3ccccn3)n2)cc1C | 7.97% (inactive)
34 | O=C(NCc1cccs1)Nc1cccc(Cl)c1 | -9.39% (inactive)
35 | COc1ccc(CCNC(=O)CN2CCOc3ccccc32)cc1OC | 15.9% (inactive)
36 | COc1ccc(N2CCN(C3CC(=O)N(c4ccc5c(c4)OCCO5)C3=O)CC2)cc1 (centres undefined) | 31.4% (inactive)
37 | Cc1ccc(O)c(C(=O)c2coc(=N)c(C(=O)NC(C)C)c2)c1 | -5.5% (inactive)
38 | C=CCNc1ccccc1S(=O)(=O)NCc1ccccc1 | 15.6% (inactive)
39 | O=C(Nc1ccc(Oc2ccccc2)nc1)C1CCCCN1Cc1ccc(OCCO)cc1 (centres undefined) | 1.23% (inactive)
40 | CCOc1ccc(Nc2nc3c(c(=O)[nH]2)CCCC3)cc1 | 4.88% (inactive)
41 | COc1ccc(/C=C/C(=O)Nc2ccccc2C(=O)O)cc1OC | 1.99% (inactive)
42 | NS(=O)(=O)c1ccc(CCNC(=O)Cc2ccc(S(=O)(=O)N3CCCC3)s2)cc1 | -6% (inactive)
43 | CC1COc2c(N3CCN(C)CC3)c(F)cc3c(=O)c(C(=O)O)cn1c23 (centres undefined) | -81.4% (inactive)
44 | CCn1cc(C(=O)O)c(=O)c2cc(F)c(N3CCN(C)CC3)cc21 | -89.3% (inactive)
45 | O=C(NC(Cc1ccccc1)c1nc2ccccc2[nH]1)c1ccc(Cl)c([N+](=O)[O-])c1 (centres undefined) | -0.833% (inactive)
46 | CCOC(=O)c1c(C)[nH]c(C(=O)N(C)Cc2cccc(OC)c2OC)c1C | -7.53% (inactive)
47 | COc1ccccc1NS(=O)(=O)c1cccc(N=C2N=C(N)c3ccccc32)c1 | -10.2% (inactive)
48 | CC(=O)Nc1sc(NC(=O)c2ccccc2)nc1-c1cccs1 | -0.47% (inactive)

Row | SMILES | activity change, negative = inhibition
49 | Cc1ccc(/C=N/NC(=O)c2ccc(Cn3cc([N+](=O)[O-])cn3)o2)cc1 | 0.708% (inactive)
50 | O=C(NCc1cccnc1)C(=O)NCC1OCCN1S(=O)(=O)c1ccc(F)cc1 (centres undefined) | 4.34% (inactive)
51 | COc1ccc(C(=O)OC(C)CN2CCN(C)CC2)cc1 (centres undefined) | 3.65% (inactive)
52 | Cc1ccc(-n2c(O)c(C=Nc3ccccc3-c3n[nH]c(=S)[nH]c3=O)c3ccccc3c2=O)cc1C | 3.74% (inactive)
53 | Cc1cc(NC(=O)c2ccc([N+](=O)[O-])cc2)n(C)n1 | -2.67% (inactive)
54 | COc1ccc(/C=C(/NC(=O)c2cccc([N+](=O)[O-])c2)C(=O)O)cc1 | -2.44% (inactive)
55 | O=C(NC(=S)NNC(=O)c1ccccc1O)c1ccccc1 | -1.95% (inactive)
56 | COCC(=O)Nc1nnc(Cc2ccc(OC)cc2)s1 | 11% (inactive)
57 | CC(Oc1cccnc1[N+](=O)[O-])C(=O)N1CCc2ccccc21 (centres undefined) | 18.9% (inactive)
58 | Cc1nc(-c2cccc(S(=O)(=O)N3CCOCC3)c2)cs1 | 5.67% (inactive)
59 | CCN(CC)S(=O)(=O)c1cc(NC(=O)c2ccc(-n3cncn3)c([N+](=O)[O-])c2)ccc1C | -3.92% (inactive)
60 | COc1ccc(NC(=O)c2ccccc2[N+](=O)[O-])cc1OC | 2.8% (inactive)
61 | NC(=O)Cn1c(-c2nonc2N)nc2ccccc21 | -3.26% (inactive)
62 | CCCC(=O)Nc1ccc(NC(=O)c2ccccn2)cn1 | -2.92% (inactive)
63 | Cc1onc(-c2c(F)cccc2Cl)c1C(=O)Nc1sc2c(c1C#N)CCC(C(C)(C)C)C2 (centres undefined) | -4.11% (inactive)
64 | Cc1onc(-c2ccccc2)c1C(=O)Nc1nc(-c2cc(F)ccc2F)cs1 | 21.2% (inactive)
65 | Cc1ccccc1NC(=O)NCCN1C(=O)C2C3C=CC(C3)C2C1=O (centres undefined) | 9.55% (inactive)
66 | CCOC(=O)c1ccccc1NC(=S)N1CC(C)CC(C)C1 (centres undefined) | -10% (inactive)
67 | CCOC(=O)c1sc(Nc2nc3ccc(OC)cc3s2)cc1C | 35.6% (inactive)
68 | CCCn1c(N)c(C(=O)CSc2nnnn2-c2ccc(O)cc2)c(=O)n(C)c1=O | 21.5% (inactive)
69 | COC(=O)/C(=C/c1ccco1)NC(=O)c1ccccc1 | 3.77% (inactive)
70 | O=C1OCCN1C(=O)[C@H]1[C@H](c2ccc(Cl)cc2)C(c2ccccc2)=NN1c1ccccc1 | 8.19% (inactive)
71 | COc1cccc(-c2cc(=O)c3cc(NC(C)=O)ccc3[nH]2)c1 | 37.7% (inactive)
72 | Cc1c(NC2=NC3(CCCCC3)Cc3ccccc32)c(=O)n(-c2ccccc2)n1C | 9% (inactive)

Row | SMILES | activity change, negative = inhibition
73 | O=C(Nc1cccc(NC(=O)c2cccnc2)c1)c1ccccc1 | 17.9% (inactive)
74 | O=C1CN(S(=O)(=O)c2ccccc2C(F)(F)F)CCN1 | 9.82% (inactive)
75 | CCCOc1cccc(C(=O)Nc2ccc(Br)cc2F)c1 | -4.33% (inactive)
76 | COc1ccc(OC)c(NC(=O)c2cccnc2)c1 | 0.43% (inactive)
77 | Cc1nn(-c2ccccc2)c(C)c1NC(=O)COC(=O)c1ccc(Cl)c(S(N)(=O)=O)c1 | 3.3% (inactive)
78 | CNC(=S)N1CCN(c2c(F)cc3c(=O)c(C(=O)O)cn(C4CC4)c3c2OC)CC1C (centres undefined) | 395% (inactive)
79 | COc1cc(C(=O)Oc2cc(C)cc(C)c2)cc(OC)c1OC | 36% (inactive)
80 | Cc1ccc(C2CC(c3ccccc3)n3ncnc3N2)cc1 (centres undefined) | -27.9% (inactive)
81 | COc1cc(OC)cc(C(=O)NC2CC(C)(C)NC(C)(C)C2)c1 | -3.59% (inactive)
82 | Cc1ccccc1NC(=O)CCN1CCN(CCO)CC1 | 8.38% (inactive)
83 | CN(Cc1cn[nH]c1-c1ccc(-c2ccccc2)cc1)CC1CCOCC1 | -2.3% (inactive)
84 | Cc1ccc(Cn2c(=O)oc3ccccc32)cc1 | 37.8% (inactive)
85 | O=C(NCc1cccs1)c1cccnc1C(=O)O | -11.6% (inactive)
86 | COc1cc(/C=C(\C#N)c2nn(CCO)c(N)c2C#N)cc(OC)c1OC | -2.58% (inactive)
87 | CCN(CC(=O)NCc1ccc(F)cc1)CC(=O)Nc1ccc(S(=O)(=O)N2CCCC2)cc1 | -0.571% (inactive)
88 | O=C(CSc1nc2ccccc2c(=O)n1CCCN1CCOCC1)Nc1ccc2c(c1)OCO2 | -4.12% (inactive)
89 | CC1CCN(C(=O)C2(NC(=O)Nc3cccc(F)c3)CCCCC2)CC1 | 18.6% (inactive)
90 | Cc1nc(SCc2nc3ccccc3[nH]2)c2oc3ccccc3c2n1 | -11.4% (inactive)
91 | Nc1ccc(C(=O)Nc2nc3ccccc3s2)cc1 | 2.47% (inactive)
92 | COCc1cc(C)n(CC(=O)NC(C)c2ccccc2)c(=O)c1C#N (centres undefined) | 4.42% (inactive)
93 | COc1ccc(S(=O)(=O)Nc2nc3c(s2)CCCC3)cc1 | 15.9% (inactive)
94 | CCCCOCC1CN(c2ccccc2)C(=O)CS1 (centres undefined) | -12.1% (inactive)
95 | Cc1ccc(NC(=O)COC(=O)CCC(=O)c2cccs2)c(C)c1 | -7.07% (inactive)
96 | Cc1ccc(C)c(NC(=O)CCN2CCc3ccccc3C2)c1 | 10.6% (inactive)

Row | SMILES | activity change, negative = inhibition
97 | COc1ccc(N(CC(=O)NCc2ccc(Cl)cc2)S(=O)(=O)c2ccccc2[N+](=O)[O-])c(OC)c1 | 13.4% (inactive)
98 | Cc1cc(C)nc(SC(C)C(=O)N/N=C/c2cccs2)n1 (centres undefined) | -3.03% (inactive)
99 | Cc1ccc(C(=O)c2cnc3ccccc3c2-c2ccccc2)cc1 | 6.74% (inactive)
100 | CC1=NCC(C)c2c1[nH]c1ccccc21 (centres undefined) | 18.7% (inactive)
101 | Cc1cccc(/C=N/NC(=O)c2cc(C3CC3)nc3ccccc23)n1 | 0.812% (inactive)
102 | O=C(NCc1ccccc1)C(=O)NCC1OCCN1S(=O)(=O)c1ccc([N+](=O)[O-])cc1 (centres undefined) | 2.79% (inactive)
103 | Cc1noc(C)c1COC(=O)c1cccc(S(=O)(=O)N2CCOCC2)c1 | 13.1% (inactive)
104 | C#CCOCCOCCOCCNc1nc(N2CCN(C(=O)Cn3cc(CC(C)O)nn3)CC2)nc(N2CCN(C(=O)[C@H](CCCCN)n3cc(CCCC)nn3)CC2)n1 (some centres undefined) | 13.3% (inactive)
105 | COc1cccc(-n2c(SCc3ccccn3)nc3c(c2=O)SCC3)c1 | 38.5% (inactive)
106 | Cc1ccc2cccc(OCC(=O)N3CCc4ccccc43)c2n1 | 2.15% (inactive)
107 | COc1ccc(CCNC(=O)/C=C/c2ccco2)cc1OC | 9.53% (inactive)
108 | COc1ccccc1N1CCN(c2nc(-c3ccccc3)cc(C(F)(F)F)n2)CC1 | -1.92% (inactive)
109 | Cc1ccccc1OCC(=O)Nc1nnc(-c2ccncc2)s1 | -14.8% (inactive)
110 | NC1C2CN(c3nc4c(cc3F)c(=O)c(C(=O)O)cn4-c3ccc(F)cc3F)CC12 (centres undefined) | -67.3% (inactive)
111 | CSc1cccc(NC(=O)CN(C)S(=O)(=O)c2cnc[nH]2)c1 | -1.69% (inactive)
112 | O=C(N/C(=C/c1ccccc1)C(=O)N1CCCCC1)c1ccc(Br)o1 | 12.3% (inactive)
113 | COc1cccc(NC(=O)c2ccc3c(SCC(=O)O)c4c(nc3c2)CCCC4)c1 | 9.97% (inactive)
114 | COc1ccc(OC)c(C(=O)CSc2nnc(-c3cccs3)o2)c1 | 30.7% (inactive)
115 | CC(C)OC(=O)c1nn2c(C(F)(F)F)cc(-c3ccco3)nc2c1Cl | -0.449% (inactive)
116 | O=C(Nc1ccc(Br)cc1)C1CC(O)CN1C(=O)Oc1ccccc1 (centres undefined) | -1.35% (inactive)
117 | CCOc1ccc(NC(C(=O)Nc2cccc(C(C)=O)c2)c2ccccc2)cc1 (centres undefined) | 3.76% (inactive)
118 | O=C(NC1CC1)c1ccc(N2CCCCC2)c([N+](=O)[O-])c1 | -2.46% (inactive)
119 | COc1cc2cc(CN(CCO)S(=O)(=O)c3ccccc3Cl)c(=O)[nH]c2cc1OC | -14.1% (inactive)
